According to the supplement of paper PMC10338343:
± gives the standard deviation.

Each sequence was assayed on MILI (PIWIL2) piRISC loaded with piRNA #1 (26 nt) (assay: pre-steady-state target cleavage rate (min^-1); guide: piRNA #1 5'p-UGAGGUAGUAGGUUGUAUAGUAUCCA; MIWI and MILI are mouse PIWI proteins and EfPiwi is from a freshwater sponge; tags in brackets are library labels; higher = faster piRNA-guided slicing of the target). Conditions: auxiliary factor: 500 nM mouse GTSF1.
Outline: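 In Cleave-'n-Seq, a transcribed, DNA-blocked target RNA library (0.1 nM) was combined with 1 nM active affinity-purified piRISC bearing one synthetic guide, with or without 500 nM GTSF1 partner protein. Reactions ran in HEPES–potassium acetate buffer at 33 °C for 0–8 or 0–960 min. Uncleaved targets were sequenced and normalised to depth and to weakly complementary targets, three trials were pooled, and k3 was capped at 0.0001 min^-1. The pre-steady-state cleavage rate was obtained by fitting a burst-and-steady-state model.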

Row | Sequence | pre-steady-state target cleavage rate
1 | GGAGAGCUUACUAUACAACCUACUACCUCA | 0.132 ± 0.0097
2 | GGAGACCUAUCUAUAGUACCUACUACCUCA | 0.092 ± 0.014
3 | GGAGACCUAUCUAUCACAACCUACUACCUCA | 0.0519 ± 0.01
4 | GGAGUGGAUACUAUACAAGGAACUACCUCA | 0.00353 ± 0.0018
5 | GGAGACCUAUGAUAUGAUCCUACUACCACA | < 0.0001
6 | GGAGACCUUACAAUACAACCUAGUACCUCA | 0.043 ± 0.013
7 | GGAGACCUAUCUAUACAACCUACUUCCUCA | 0.0646 ± 0.012
8 | GGAGACCUAUGAUAUGUACCUACUACCGCA | < 0.0001
9 | GGAGACCUAUGUAUUCAACCUACUUCCUCA | 0.00515 ± 0.0026
10 | GGAGACCUAUGAUAUCAUGGUACUACCUCA | < 0.0001
11 | GGAGACCUAUCUAUAGAACGUACUACCUCA | 0.00596 ± 0.0017
12 | GGAGACCUAUCUAUACAACGUACUAGCUCA | 0.00553 ± 0.0029
13 | GGAGAGGAUACUAAACAACCUACUACGUCA | 0.0356 ± 0.0057
14 | GGAGACCUAUGUAAACAACCUAGUACCUCA | 0.00454 ± 0.0024
15 | GGAGACCAUACUAUACUAGCUACUACCUCA | 0.182 ± 0.018
16 | GGAGACCUAUGAUUACAACCUACCACCUCA | 0.00484 ± 0.0035
17 | GGAGACCUUACUAUACAACGUACAACCUCA | 0.0226 ± 0.0031
18 | GGAGACCUUAGUAUACAACCUACAACCUCA | 0.0865 ± 0.013
19 | GGAGACCUAUGAUAUGUUGCUACUACCUUA | < 0.0001
20 | GGAGACCUAACUAUUCUACCUACUACCUCA | 0.104 ± 0.021

Row | Sequence | pre-steady-state target cleavage rate
21 | GGAGACCUAUGUAUACAACAUACUACCUCA | 0.0179 ± 0.0028
22 | GGAGACCUAUCUAUACAACCAUCUACCUCA | 0.00428 ± 0.0031
23 | GGAGACCUUUCUUUACAACCUACUACCUCA | 0.07 ± 0.012
24 | GGAGACCUAUGUAAACAUCCUACUACCUCA | 0.0128 ± 0.0025
25 | GGAGACCUAUGUAUACAACCUACAACCUGA | 0.0031 ± 0.0024
26 | GGAGUGGAUUCAAUACAACCUACUACCUCA | 0.142 ± 0.0076
27 | GGAGACCUAUGAUUACAAGCUACUACCACA | 0.0854 ± 0.022
28 | GGAGACCUAACAAUACAACCAACUACCUCA | 0.00518 ± 0.004
29 | GGAGACCUUAGUAUACUACCUACUACCUCA | 0.0896 ± 0.012
30 | GGAGACCUAUGAUAUGAACCUACAACCACA | < 0.0001
31 | GGAGACCUAUGAAAACAACCUACUACCUCA | 0.0037 ± 0.0033
32 | GGAGACCUUACUAUACAACCUACCUACCUCA | 0.148 ± 0.015
33 | GGAGACCUAUCUAUACAACCUAUCUACCUCA | 0.0483 ± 0.0065
34 | GGAGAGGAUACUUUACAACCUAGUACCUCA | 0.0146 ± 0.0048
35 | GGAGACCUAUGAUUACAACCUACUACUUCA | 0.00418 ± 0.0024
36 | GGAGACCUAUGAUUACAACCUACUAGCCUCA | 0.00776 ± 0.0028
37 | GGAGACCAUACUAUAAACCUACUACCUCA | 0.0199 ± 0.0046
38 | GGAGACCUAUGAAUACAUCCUACUACCACA | 0.0133 ± 0.0041
39 | GGAGACCUAUGAUAACUUGCUACUACCUCA | < 0.0001
40 | GGAGACCUAUCUAUACAACCUACUUCCACA | 0.0447 ± 0.011
